# Results filed as inconclusive are left out. Calls of active or inactive are those of the source. Calls come from the whole dose curve; as a rule, active = well fitted inhibition curve with a large enough effect; inconclusive = small, poorly fitted or top-dose-only effect; inactive = flat fitted curve, though single readings scatter.
# Target: Dual specificity protein kinase CLK4 (Homo sapiens) (UniProt Q9HAZ1)
# Assay: qHTS Assay for Inhibitors of CDC-like Kinase 4 (ADP-Glo Assay) (AID 1771); note: nearly all actives have a fitted effect of over 70% in size
# Conditions: recombinant CLK4, ADP-Glo luminescence; series mostly up to 80 µM; activity change, negative = inhibition: at the top concentration
# Experimental: NIH Molecular Libraries Probe Production Centers Network [MLPCN] NIH Chemical Genomics Center [NCGC] MLPCN Grant: 1R03MH084827-01 Assay Submitter (PI): Tom Misteli NCGC Assay Overview: Clk4 (Invitrogen, cat# PV3839) was assayed using ATP and the RS repeat peptide (AnaSpec cat # 61722) as substrates. In the assay, the ADP levels were detected using Promega ADP-Glo technology wherein the remaining ATP from the kinase reaction is first depleted with an ATPase reagent followed by a reagent that contains and enzyme which converts the ADP produced to ATP as well as Ultra-Glo luciferase and D-luciferin which generates a bioluminescence signal from the ATP. The positive control for the assay was TG003 (Sigma-Aldrich, cat# 300801-52-9) which has been described as an inhibitor of Clk 4[1].
# NCGC Assay Protocol Summary: Two uL/well of substrate-buffer solution (100 uM RS peptide, 1 uM ATP, 1x ADP-Glo Buffer A, 2 mM MgCl2, 0.5 mM EGTA, 2.5 mM DTT, 0.01% Triton X-100, final concentrations) was dispensed into 1536-well plates (Greiner, solid white, medium binding assay plates) with the Aurora Discovery BioRAPTR Flying Reagent Dispenser (FRD; Beckton-Dickenson). Twenty-three nanoliter of compound and control solutions were transferred to the assay plate using a Kalypsys pin-tool followed by 0.5 uL/well Clk4-buffer solution (25 nM Clk4, 1x ADP-Glo Buffer A, 2 mM MgCl2, 0.5 mM EGTA, 2.5 mM DTT, 0.01% Triton X-100 final concentration) dispensing for a total kinase reaction volume of 2.5 uL/ well. After 1 hr of room-temperature incubation, 2.5 uL ADP-Glo reagent was added and incubated at room temperature for 45 min to stop the kinetic reaction and degrade residual ATP. The ADP product was then converted to ATP by adding 5 uL per well of ADP-Glo Reagent II to yield a total assay volume of 10 uL/ well. Luminescence was detected after 30 min room temperature incubation with the Perkin Elmer Viewlux.
# % is set by controls: 0 for no effect and ±100 for the full control effect; potency is the fitted concentration of half-maximal effect.
# Dual specificity protein kinase CLK4 (Homo sapiens), sequence (Q9HAZ1 whole entry, looked up): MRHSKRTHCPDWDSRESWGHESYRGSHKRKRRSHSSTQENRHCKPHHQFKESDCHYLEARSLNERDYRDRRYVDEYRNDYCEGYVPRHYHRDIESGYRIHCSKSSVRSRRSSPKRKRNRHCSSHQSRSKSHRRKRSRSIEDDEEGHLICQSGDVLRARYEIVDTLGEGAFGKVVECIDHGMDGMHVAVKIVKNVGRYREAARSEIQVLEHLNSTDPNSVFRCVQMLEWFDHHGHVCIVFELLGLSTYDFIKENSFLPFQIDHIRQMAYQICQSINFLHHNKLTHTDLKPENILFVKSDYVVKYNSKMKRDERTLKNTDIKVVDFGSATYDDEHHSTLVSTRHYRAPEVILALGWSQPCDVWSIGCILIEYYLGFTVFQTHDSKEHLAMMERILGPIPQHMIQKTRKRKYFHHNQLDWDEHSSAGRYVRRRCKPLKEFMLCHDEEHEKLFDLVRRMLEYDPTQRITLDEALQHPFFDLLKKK
SMILES,"activity change, negative = inhibition",Potency
FC(F)(F)c1ccccc1-c1nccc(NCc2cccs2)n1,-9.63% (inactive),
N#CCCn1c(=O)cnc2cnc(Oc3ccccc3)nc21,-5.72% (inactive),
Cc1noc(C)c1-c1ccc2ncnc(Nc3ccc(F)cc3)c2c1,,6.31 µM (active)
Cn1c(=O)c(CCc2ccccc2)nc2cnc(OCc3ccccc3)nc21,2.5% (inactive),
CN1CCN(c2ncc3ncc(=O)n(CCC#N)c3n2)CC1,-13% (inactive),
COCCn1c(=O)c(-c2cccc(C#N)c2)nc2cnc(OC)nc21,1.4% (inactive),
Cc1nc2cnc(N3CCNCC3)nc2n(Cc2cccs2)c1=O,-3.07% (inactive),
COc1cccc(Cn2c(=O)c(-c3ccc(F)cc3)nc3cnc(OC)nc32)c1,5.4% (inactive),
Cc1noc(C)c1-c1cncnc1N(C)Cc1ccco1,-0.855% (inactive),
COCCn1c(=O)c(-c2cn(C)c3ccccc23)nc2cnc(Oc3cccc(Cl)c3)nc21,7.25% (inactive),
COc1cccc(Nc2ncc3nc(C)c(=O)n(Cc4cccs4)c3n2)c1,-20.5% (inactive),
O=c1c(-c2ccc(F)cc2)nc2cnc(Oc3ccccc3)nc2n1C1CC1,5.28% (inactive),
COc1ccc(-n2c(=O)c(-c3cccs3)nc3cnc(OC)nc32)cc1,-2.98% (inactive),
COCCn1c(=O)c(-c2cn(C)c3ccccc23)nc2cnc(N3CCOCC3)nc21,-5.95% (inactive),
CN1CCN(c2ncnc3ccc(-c4ccc5c(c4)OCO5)cc23)CC1,,0.562 µM (active)
N#CCCn1c(=O)c(-c2ccc(Cl)cc2)nc2cnc(Oc3ccccc3)nc21,6.64% (inactive),
COc1ccccc1-c1cncnc1NCCNC(C)=O,7.28% (inactive),
c1nc(N2CCNCC2)c2cc(-c3ccoc3)ccc2n1,,3.16 µM (active)
Cc1ccccc1-c1cncnc1NCc1ccccc1,-5.32% (inactive),
c1ccc(CNc2cc(-c3cccnc3)ncn2)cc1,,4.47 µM (active)

SMILES,"activity change, negative = inhibition",Potency
COc1ccc(-n2c(=O)c(-c3cccs3)nc3cncnc32)cc1,-17.2% (inactive),
c1ccc(CNc2ncnc3ccc(-c4cccnc4)cc23)cc1,,3.16 µM (active)
COc1cccc(-c2cc(N(C)Cc3ccco3)ncn2)c1,,14.1 µM (active)
COc1cccc(Cn2c(=O)c(-c3cccc(C#N)c3)nc3cnc(N4CCN(C)CC4)nc32)c1,-3.23% (inactive),
COc1ccc(Oc2ncc3nc(-c4cccs4)c(=O)n(CCC#N)c3n2)cc1,3.69% (inactive),
Cn1cc(-c2nc3cnc(N4CCNCC4)nc3n(C)c2=O)c2ccccc21,-0.232% (inactive),
CN1CCN(c2ncc3nc(-c4ccc(Cl)cc4)c(=O)n(-c4ccccc4)c3n2)CC1,-2.4% (inactive),
COc1ccc(Oc2ncc3nc(-c4ccc(OC)cc4)c(=O)n(C4CC4)c3n2)cc1,1.64% (inactive),
CNc1ccnc(-c2ccccc2OC)n1,3.16% (inactive),
CN(Cc1ccco1)c1cc(-c2ccoc2)ncn1,-14.6% (inactive),
CC(=O)NCCNc1ncnc2ccc(-c3c(C)noc3C)cc12,,6.31 µM (active)
O=c1c(-c2ccccc2)nc2cnc(N3CCNCC3)nc2n1-c1ccccc1,-21% (inactive),
CCNc1ncc2nc(-c3ccc(OC)cc3)c(=O)n(C[C@H]3CCCO3)c2n1,3.64% (inactive),
CS(=O)(=O)Nc1cccc(-c2ccc3ncnc(NC4CC4)c3c2)c1,,5.01 µM (active)
O=c1c(-c2cc(F)cc(F)c2)nc2cncnc2n1Cc1ccccc1,-7.35% (inactive),
COc1ccc(-n2c(=O)c(C)nc3cnc(OC)nc32)cc1,2.51% (inactive),
c1cncc(CNc2ccnc(-c3ccc4c(c3)OCO4)n2)c1,,0.1 µM (active)
Cc1ccccc1-c1cncnc1NCc1cccs1,-13.9% (inactive),
COc1ncc2nc(-c3ccc(F)cc3)c(=O)n(-c3ccccc3)c2n1,1.8% (inactive),
Cc1nc2cnc(N3CCOCC3)nc2n(Cc2ccc(F)cc2)c1=O,4.51% (inactive),

# — PubChem BioAssay (NCATS)
